The results in this text go back to PubChem BioAssay (NCI).

Common to all, as to assay: NCI-60 one-dose screen, 48 h (100 = growth as untreated, 0 = no growth, -100 = all killed)
One assay has as its system NCI-H23 lung. The following applies: 10 µM unless noted.
The subject of another assay is NCI-H226 lung. As to conditions: 10 µM unless noted.
The next assay has as its system NCI-H322M lung. As to conditions: 10 µM unless noted.
In the next assay the test system is NCI-H460 lung. The following applies: 10 µM unless noted.
The subject of another assay is HOP-92 NSCLC. The following applies: 10 µM.
In the next assay the test system is NCI-H522 lung. As to conditions: 10 µM.
The next assay deals with A549/ATCC NSCLC. The following applies: 10 µM unless noted.
Another assay deals with 786-0 renal. As to conditions: 10 µM unless noted.
For the next assay, the system named is COLO 205 colon. The following applies: 10 µM unless noted.
In another assay the test system is DU-145 prostate. As to conditions: 10 µM unless noted.
A further assay has as its system K-562 leukemia. The following applies: 10 µM unless noted.
The subject of a further assay is MALME-3M melanoma. As to conditions: 10 µM unless noted.
For a further assay, the system named is MDA-MB-231 breast. The following applies: 10 µM unless noted.
For another assay, the system named is RXF 393 renal. As to conditions: 10 µM unless noted.
Another assay has as its system SF-268 CNS. The following applies: 10 µM unless noted.
Another assay relates to SF-295 CNS. As to conditions: 10 µM unless noted.
For a further assay, the system named is SF-539 CNS. As to conditions: 10 µM unless noted.
Another assay relates to UACC-257 melanoma. The following applies: 10 µM unless noted.
A further assay deals with M14 melanoma. As to conditions: 10 µM unless noted.

Compounds without any hit were thinned out: in the full panel of roughly 83,000, 20% have a hit.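 Negative percent growth values reflect cell death: -40 means 40% of the cells present at the start died, and -100 means all died.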 A number with no mark means an inactive call. Active and inactive are the calls of the source. The calls were made as follows: active = growth percent below 10; inactive = the rest.

For `O=S(=O)(O)CCI`, the growth with NCI-H23 lung was 102%; in the assay on NCI-H226 lung, 95.9%; with NCI-H322M lung, 101%; with NCI-H460 lung, 104%; with HOP-92 NSCLC, 103%; in the assay on NCI-H522 lung, 103%. Besides, the growth with A549/ATCC NSCLC was 114%; in the assay with 786-0 renal, 106%; in the assay on COLO 205 colon, 111%; in the assay with DU-145 prostate, 112%; in the assay with K-562 leukemia, 112%; with MALME-3M melanoma, 113%. The growth is 104% in the assay on MDA-MB-231 breast; 98.8% in the assay with RXF 393 renal; 104% in the assay with SF-268 CNS; 105% in the assay on SF-295 CNS; 102% in the assay with SF-539 CNS; 113% in the assay with UACC-257 melanoma. Also, in the assay on M14 melanoma, the growth is 99%.
As for `CCc1ccc(C(=Nc2ccc(N(C)C(=O)CN3CCN(C)CC3)cc2)c2c(O)[nH]c3ccc(C(=O)OC)cc23)cc1`, the growth is -60.5% (active) in the assay with NCI-H23 lung; -26.2% (active) with NCI-H226 lung; -39.7% (active) in the assay on NCI-H322M lung; -74.5% (active) with NCI-H460 lung; -70.7% (active) in the assay on HOP-92 NSCLC; -64.1% (active) in the assay with NCI-H522 lung. In addition, the growth with A549/ATCC NSCLC was -29.3% (active); in the assay on 786-0 renal, -93.3% (active); in the assay with COLO 205 colon, -69.4% (active); with DU-145 prostate, -11.5% (active); with K-562 leukemia, -60.7% (active); with MALME-3M melanoma it was -91.8% (active). For the same compound, the growth is -71% (active) with MDA-MB-231 breast; -96.8% (active) in the assay on RXF 393 renal; -69.9% (active) in the assay on SF-268 CNS; -88% (active) in the assay with SF-295 CNS; -98.5% (active) in the assay with SF-539 CNS; -67.4% (active) in the assay with UACC-257 melanoma. Besides, the growth in the assay with M14 melanoma is -86.7% (active).
`Cc1ccc(S(=O)(=O)NC(CCC(=O)Nc2ccccc2)C(=O)Nc2ccccc2)cc1` (configuration not stated): the growth with NCI-H23 lung is -24.8% (active); with NCI-H226 lung it was 6.72% (active); with NCI-H322M lung it was -17% (active); in the assay with NCI-H460 lung, -4.49% (active); with HOP-92 NSCLC, -45.2% (active); in the assay on NCI-H522 lung, -71.8% (active). In addition, the growth was -19% (active) with A549/ATCC NSCLC; -15.6% (active) in the assay with 786-0 renal; -22.6% (active) in the assay with COLO 205 colon; 5.02% (active) with DU-145 prostate; 3.93% (active) in the assay with K-562 leukemia; -36.5% (active) in the assay on MALME-3M melanoma. Also, the growth with MDA-MB-231 breast is -30.1% (active); in the assay with RXF 393 renal, -24.6% (active); in the assay with SF-268 CNS it was 8.46% (active); in the assay on SF-295 CNS it was -3.31% (active); in the assay on SF-539 CNS it was -75.6% (active); with UACC-257 melanoma, -18.4% (active). For the same compound, in the assay on M14 melanoma, the growth is 3.93% (active).
For `c1cc(C2CCCCC2)ccc1OCCCCCCN1CCNCC1`, the growth is 42.3% in the assay on NCI-H23 lung; 81.9% in the assay on NCI-H226 lung; 82% in the assay with NCI-H322M lung; -7.36% (active) with NCI-H460 lung; 6.55% (active) with HOP-92 NSCLC; 77.7% with NCI-H522 lung. The growth is 36.5% in the assay on A549/ATCC NSCLC; 58.3% with 786-0 renal; -52.2% (active) with COLO 205 colon; 17.9% with DU-145 prostate; -42.1% (active) in the assay with K-562 leukemia; 52.7% with MALME-3M melanoma. Further, the growth in the assay with MDA-MB-231 breast is 33.4%; in the assay with RXF 393 renal it was 32%; with SF-268 CNS, 54.5%; in the assay on SF-295 CNS, 73.1%; in the assay on SF-539 CNS, 32.4%; with UACC-257 melanoma, 73.1%. Moreover, the growth in the assay on M14 melanoma was 40.3%.
In the case of `Brc1ccc(-c2nc3ccccc3s2)cc1`, the growth is 92.4% in the assay on NCI-H23 lung; 75.8% in the assay on NCI-H226 lung; 92.7% with NCI-H322M lung; 97.1% with NCI-H460 lung; 97.7% with HOP-92 NSCLC; 93.8% in the assay with NCI-H522 lung. The growth was 106% with A549/ATCC NSCLC; 106% in the assay on 786-0 renal; 106% in the assay with COLO 205 colon; 108% with DU-145 prostate; 96.2% in the assay with K-562 leukemia; 95.8% in the assay on MALME-3M melanoma. Moreover, the growth in the assay with MDA-MB-231 breast was 82.4%; in the assay with RXF 393 renal, 96%; in the assay on SF-268 CNS it was 90%; with SF-295 CNS it was 98%; in the assay with SF-539 CNS, 93.2%; with UACC-257 melanoma, 117%. Moreover, in the assay on M14 melanoma, the growth was 97.7%.
Take `Cc1nc2c(nnn2-c2ccccc2)c2nc(-c3ccccc3)oc(=O)c12`: the growth in the assay on NCI-H23 lung was 109%; in the assay on NCI-H226 lung it was 99.8%; in the assay on NCI-H322M lung it was 103%; in the assay on NCI-H460 lung it was 116%; in the assay with HOP-92 NSCLC, 107%; in the assay on NCI-H522 lung it was 105%. For the same compound, the growth in the assay with A549/ATCC NSCLC is 116%; in the assay on 786-0 renal it was 101%; in the assay with COLO 205 colon, 115%; with DU-145 prostate it was 117%; in the assay on K-562 leukemia, 106%; in the assay on MALME-3M melanoma, 115%. The growth was 109% in the assay with MDA-MB-231 breast; 109% with RXF 393 renal; 108% with SF-268 CNS; 101% with SF-295 CNS; 97.7% in the assay with SF-539 CNS; 123% with UACC-257 melanoma. In addition, in the assay with M14 melanoma, the growth was 102%.
Consider `CC1(C)C(O)NC(Cl)=C(C#N)C1(C#N)C#N` (configuration not stated), for which the growth in the assay on NCI-H23 lung is 92.2%; with NCI-H226 lung it was 135%; in the assay with NCI-H322M lung, 130%; with NCI-H460 lung, 113%; in the assay with HOP-92 NSCLC, 141%; in the assay on NCI-H522 lung, 91.5%. For the same compound, the growth with A549/ATCC NSCLC is 103%; in the assay on 786-0 renal, 95.6%; with COLO 205 colon, 118%; with DU-145 prostate, 110%; in the assay on K-562 leukemia, 94.4%; in the assay on MALME-3M melanoma it was 136%. Moreover, the growth was 111% in the assay with MDA-MB-231 breast; 7.52% (active) with RXF 393 renal; 123% with SF-268 CNS; 174% in the assay with SF-295 CNS; 95.9% in the assay with SF-539 CNS; 109% in the assay with UACC-257 melanoma. The growth with M14 melanoma is 110%.
For the compound `CC(=O)OC1/C=C\CC/C=C\C1` (configuration not stated), the growth with NCI-H23 lung was 121%; in the assay with NCI-H226 lung it was 102%; in the assay with NCI-H322M lung it was 102%; in the assay on NCI-H460 lung, 102%; in the assay on HOP-92 NSCLC it was 92.8%; in the assay with NCI-H522 lung, 102%. In addition, the growth in the assay with A549/ATCC NSCLC was 100%; in the assay on 786-0 renal, 102%; with COLO 205 colon it was 121%; in the assay on DU-145 prostate, 113%; in the assay on K-562 leukemia it was 110%; in the assay with MALME-3M melanoma it was 108%. The growth in the assay on MDA-MB-231 breast is 111%; in the assay with RXF 393 renal it was 110%; in the assay with SF-268 CNS, 107%; in the assay with SF-295 CNS it was 97.3%; in the assay with SF-539 CNS, 93.1%; in the assay on UACC-257 melanoma, 108%. Besides, in the assay with M14 melanoma, the growth is 104%.
